Here are results for 64 compounds from PubChem BioAssay AID651710 (Broad Institute, 2012).

Values joined by “and” are separate entries in the source; they are usually repeats but may differ in a detail not shown here. Equal values may be shown once. Screen size: about 360,000 compounds; about 1,600 (0.44%) were called active.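 Rule for the calls: active = every replicate showing at least 50% inhibition; inconclusive = mean inhibition at least 50% but not in every replicate; inactive = the rest.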 The sample as a whole holds a higher share of actives than the screen did. Where a structure was tested more than once in an assay, its records may differ in their call.

The target of this experiment is DNA repair protein RAD52 homolog (Homo sapiens) (UniProt P43351). As to the kind of experiment: blockers of RAD52 strand annealing activity – biochemical, FRET, single point, set 2, primary screen (AID 651710). To be noted: recombinant RAD52 DNA annealing, FRET fluorescence; at 18.7 µM; stronger effect = higher value.
Chain of DNA repair protein RAD52 homolog (Homo sapiens) (P43351 whole entry, looked up): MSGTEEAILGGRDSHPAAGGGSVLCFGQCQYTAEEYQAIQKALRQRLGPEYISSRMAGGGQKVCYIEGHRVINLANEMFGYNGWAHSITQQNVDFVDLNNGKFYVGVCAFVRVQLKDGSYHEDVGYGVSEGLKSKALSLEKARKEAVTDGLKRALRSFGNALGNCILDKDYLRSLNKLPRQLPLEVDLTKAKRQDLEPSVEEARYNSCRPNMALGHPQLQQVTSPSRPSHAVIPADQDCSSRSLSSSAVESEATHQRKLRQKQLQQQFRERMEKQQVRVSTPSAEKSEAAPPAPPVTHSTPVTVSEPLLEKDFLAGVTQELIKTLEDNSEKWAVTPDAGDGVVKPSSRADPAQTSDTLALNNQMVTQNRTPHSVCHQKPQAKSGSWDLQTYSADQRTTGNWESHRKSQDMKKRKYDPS
Broadly, the inhibition is the change of the read-out against control, counted positive when it falls. Regarding `O=C(C[C@@H]1C=C[C@@H](NC(=O)C2CCC2)[C@H](CO)O1)NCC1CC1`, the inhibition is -2.1% (inactive).

As for `CC(=O)Nc1ccc(Nc2c3ccccc3nc3ccccc23)cc1`, the inhibition was 91.2% (active).

Turning to `CN(C)CC#Cc1ccc([C@H]2[C@H](CO)N3CCCCN(CC4CC4)C[C@@H]23)cc1`, the inhibition is 65.4% (active).

As to `C[C@H](CO)N1C[C@H](C)[C@@H](CN(C)S(C)(=O)=O)OCCCC[C@H](C)Oc2ccc(NC(=O)Nc3ccc(C(F)(F)F)cc3)cc2C1=O`, the inhibition is 9.95% (inactive).

Take `CCN(CC)CCNC(=O)c1ccc(NC(=O)c2c(F)cccc2Cl)cc1`: the inhibition is -8.76% (inactive).

For `O=S(=O)(c1ccccc1)N1CCCCN2[C@H](C1)[C@H](c1ccc(-c3ccccc3)cc1)[C@@H]2CO`, the inhibition was -26.6% (inactive).

Turning to `Cc1nc2ccccc2c2oc(C(=O)NCCCN3CCC(C)CC3)cc12`, the inhibition was 24.5% (inactive).

On to `COc1ccc2c3c([nH]c2c1)[C@H](CO)N(C(=O)c1ccncc1)CC31CCN(C(=O)c2ccncc2)CC1`, for which the inhibition is 2.16% (inactive).

Regarding `C[C@H]1CN([C@@H](C)CO)C(=O)Cc2cc(NS(=O)(=O)c3ccc(Cl)cc3)ccc2O[C@@H]1CN(C)S(=O)(=O)c1ccccc1`, the inhibition was 0.925% (inactive).

Turning to `O=C(C[C@H]1CC[C@H](NC(=O)Nc2ccccc2F)[C@@H](CO)O1)NCc1ccccc1`, the inhibition is -8.56% (inactive).

Consider `CC(C)NC(=O)N(C)C[C@H]1OCCCC[C@H](C)Oc2ccc(NC(=O)CCC(F)(F)F)cc2C(=O)N([C@@H](C)CO)C[C@@H]1C`, for which the inhibition is -0.514% (inactive).

As for `S=C(NCCCc1cnc[nH]1)NCCCN(Cc1ccc(Cl)c(Cl)c1)c1ccc(Br)cn1`, the inhibition is -1.73% (inactive).

As to `Cc1cccc(C(=O)OC(C)CN2CCN(C)CC2)c1` (centres undefined), the inhibition is -5.75% (inactive).

With `COCC(=O)Nc1ccc2c(c1)OC[C@H](C)NC[C@H](C)[C@H](OC)CN(C)C2=O`, the inhibition was -2.26% (inactive).

For the compound `N#Cc1ccc(-c2ccc(C3[C@@H]4CN(S(=O)(=O)c5ccccc5F)C[C@H]3N4)cc2)cc1` (some centres undefined), the inhibition is -15.8% (inactive) and -46.3% (inactive).

Take `CN(C)C(=O)c1cccc(-c2cnc3c(NC=O)cc(-c4ccc(F)cc4)cn23)c1`: the inhibition is -55.7% (inactive).

Turning to `O=C(CN1CCOCC1)N[C@@H]1CC[C@H](CCNS(=O)(=O)c2ccccc2F)O[C@H]1CO`, the inhibition is -13.5% (inactive).

As to `COc1ccc(C#Cc2ccc3c(c2)[C@]2(C(=O)N3)[C@H](c3ccccc3OCCO)N3[C@H](c4ccccc4)[C@H](c4ccccc4)OC(=O)[C@H]3[C@@H]2C(=O)N2CCCCCCC2)cc1`, the inhibition is 55.6% (active).

Take `CCN(CC)C(=O)CC(c1ccc2c(c1)OCO2)c1c(OC)cc(OC)c2c(-c3ccccc3)cc(=O)oc12` (centres undefined): the inhibition is -104% (inactive).

In the case of `Cc1c(CCOC(=O)c2cc([N+](=O)[O-])ccc2Cl)sc[n+]1CCCCS(=O)(=O)[O-]`, the inhibition is -6.18% (inactive).

Consider `CCCNC(=O)N(C)C[C@H]1Oc2cc(C#CC(C)(C)O)ccc2S(=O)(=O)N([C@H](C)CO)C[C@@H]1C`, for which the inhibition is -3.15% (inactive).

As to `O=C(C1CCCCC1)N1CC(=O)N2[C@H](CO)[C@@H](c3ccc(-c4ccccc4F)cc3)[C@@H]2C1`, the inhibition is -8.61% (inactive).

Consider `COc1ccc(NC(=O)C2C3CCC(O3)C2C(=O)O)cc1OC` (centres undefined), for which the inhibition was 71.2% (active).

Regarding `CCC(=O)Nc1ccc2c(c1)C(=O)N(C)[C@@H]1CC[C@@H](CC(=O)NCCc3ccccc3)O[C@H]1CO2`, the inhibition was -0.75% (inactive).

For `COCCNc1nc(NCc2ccc(NC(C)=O)cc2)c2sccc2n1`, the inhibition is -6.25% (inactive).

As for `CO[C@@H]1CN(C)C(=O)c2ccc(NC(=O)Nc3ccccc3)cc2OC[C@@H](C)N(C(=O)CN(C)C)C[C@H]1C`, the inhibition was 5.57% (inactive).

On to `CN1C(=O)c2cc(NC(=O)C3CCOCC3)ccc2OC[C@@H]2O[C@H](CC(=O)NCc3ccccc3F)CC[C@H]21`, for which the inhibition was -6.2% (inactive).

For the compound `COc1ccc2sc(N(CCCN(C)C)C(=O)c3ccc(S(=O)(=O)N(C)C4CCCCC4)cc3)nc2c1`, the inhibition was 62.7% (active).

In the case of `CO[C@H]1CN(C)C(=O)c2ccc(NC(C)=O)cc2OC[C@H](C)N(CC2CC2)C[C@@H]1C`, the inhibition is 5.82% (inactive).

`CO[C@H](CN(C)S(=O)(=O)c1ccc(C)cc1)[C@@H](C)CN(Cc1ccccc1Cl)[C@@H](C)CO`: the inhibition is -2.08% (inactive).

In the case of `CCCc1cn(CC[C@H]2CC[C@@H](NC(=O)C3CCOCC3)[C@@H](CO)O2)nn1`, the inhibition is -2.7% (inactive).

Turning to `CC=Cc1ccc2n(c1=O)C[C@@H]1[C@@H](CO)[C@H](C(=O)NCCCN3CCOCC3)[C@H]2N1Cc1cocn1` (mixture of isomers), the inhibition was -8.14% (inactive).

For `c1ccc2cc3c(NCCN4CCOCC4)ccnc3cc2c1`, the inhibition was 79% (active).

Regarding `CN1C(=O)CN2CCc3ccccc3C2c2cc(Cl)ccc21` (centres undefined), the inhibition was -6.27% (inactive).

As to `COC1=C(N2CCOCC2)C(=O)c2ccccc2C1=O`, the inhibition is 96.8% (active).

For the compound `COc1cccc(S(=O)(=O)N2C[C@@H]3N[C@H](C2)C3c2ccc(-c3cccc(C(=O)N(C)C)c3)cc2)c1` (some centres undefined), the inhibition is 10.5% (inactive) and 16.9% (inactive).

Consider `Cc1cc(N2CCOCC2)nc2ccc(NC(=S)N3CCN(Cc4ccccc4)CC3)cc12`, for which the inhibition is -21.2% (inactive).

Take `CC(C)NC(=O)N1C[C@@H]2[C@H](c3ccccc31)[C@H](CO)N2C(=O)C1CCCC1`: the inhibition was 0.805% (inactive).

For the compound `CN(C)CC(=O)N1[C@H](CO)[C@@H](c2ccc(-c3cccc(C(=O)N(C)C)c3)cc2)[C@@H]1C#N`, the inhibition was -31.9% (inactive).

`C[C@@H]1CCCCO[C@H](CN(C)Cc2ccccc2)[C@@H](C)CN([C@H](C)CO)C(=O)c2cc(NS(=O)(=O)c3ccc(Cl)cc3)ccc2O1`: the inhibition is 35.2% (inactive) and -9.61% (inactive).

Regarding `CCN1CCCC1CNC(=O)c1cc2cc(OC)c(OC)cc2[nH]1` (centres undefined), the inhibition is 2.51% (inactive).

Turning to `C=CCNC(=O)[C@H]1[C@@H]2C(=O)O[C@@H](c3ccccc3)[C@@H](c3ccccc3)N2[C@@H](c2ccccc2OCCO)[C@]12C(=O)N(C(=O)OCCOC)c1ccc(C#Cc3ccc(OC)cc3)cc12`, the inhibition was -0.136% (inactive).

As for `O=C(Cc1ccccn1)N[C@@H]1CC[C@H](CCn2cc(-c3ccc(F)cc3)nn2)O[C@@H]1CO`, the inhibition was -0.234% (inactive).

`CCN(CC)CCN(C(=O)c1ccc2c(c1)CCCC2)c1nc2c(OC)cccc2s1`: the inhibition is 53.9% (active).

As to `C[C@@H]1CN([C@@H](C)CO)C(=O)c2cc(NC(=O)Nc3ccc4c(c3)OCO4)ccc2O[C@@H](C)CCCCO[C@@H]1CN(C)Cc1ccccc1`, the inhibition was -6.98% (inactive).

In the case of `CC(=O)c1cccc(-c2cnc3c(NC=O)cc(-c4ccccc4Oc4ccccc4)cn23)c1`, the inhibition was -29.2% (inactive).

For `CCCC1=Nc2cc(C(=O)NCCN3CCCC3)ccc2Sc2ccccc21`, the inhibition is 34% (inactive).

For the compound `C[C@@H]1CN([C@H](C)CO)C(=O)c2cc(NS(=O)(=O)c3cccs3)ccc2O[C@@H](C)CCCCO[C@@H]1CN(C)S(=O)(=O)c1cccs1`, the inhibition is -0.96% (inactive).

As to `CN1CCC(CN)(N2CCN(c3ccccc3)CC2)CC1`, the inhibition is 83.9% (active).

In the case of `N#Cc1cccc(-c2ccc(C3[C@H]4CNC[C@@H]3N4S(=O)(=O)c3ccc(-c4ccccc4)cc3)cc2)c1` (some centres undefined), the inhibition is 73.9% (active) and 22.4% (inactive).

On to `C[C@@H]1CN([C@H](C)CO)C(=O)c2cc(NS(=O)(=O)c3ccc(Cl)cc3)ccc2O[C@@H](C)CCCCO[C@H]1CN(C)Cc1ccccc1`, for which the inhibition is 64.2% (active).

In the case of `COc1ccccc1C#Cc1ccc([C@@H]2[C@H](CO)N3CCCCN(C(=O)C4CCCC4)C[C@@H]23)cc1`, the inhibition is 71% (active).

`COc1ccc(S(=O)(=O)N2CC[C@@H]3[C@@H](CO)Nc4ccc(C#Cc5cccnc5)cc4[C@@H]32)cc1`: the inhibition was 0.847% (inactive).

`CCCC#Cc1cnc2c(c1)C(=O)N([C@H](C)CO)C[C@H](C)[C@@H](CN(C)Cc1ccccc1)O2`: the inhibition was -1.46% (inactive).

For `O=C1Nc2cc(C(=O)N3CCC(N4CCCCC4)CC3)ccc2S/C1=C\c1ccccc1`, the inhibition is 39.6% (inactive).

Consider `COc1ccc(-c2nn(-c3ccccc3)cc2/C=C\C(=O)N2CCOCC2)cc1[N+](=O)[O-]`, for which the inhibition was -18.6% (inactive).

`CN(C)C(=O)c1cccc(-c2cnc3c(NC=O)cc(-c4ccc(C(=O)N5CCOCC5)cc4)cn23)c1`: the inhibition was -29% (inactive).

In the case of `CCCC#Cc1ccc([C@@H]2[C@@H](CO)N3C(=O)CN(C(=O)Nc4ccc(F)cc4)C[C@@H]23)cc1`, the inhibition is 6.28% (inactive).

For the compound `O=C(NCCc1ccccn1)c1cc(-c2ccc(Cl)cc2)nc2ccccc12`, the inhibition is -15.9% (inactive).

For `COc1ccc(-c2ccc([C@@H]3[C@@H](CO)N4CCCCN(C(=O)NC(C)C)C[C@H]34)cc2)cc1`, the inhibition is 0.301% (inactive).

In the case of `CN(C)C(=O)C[C@@H]1C[C@H]2c3cc(NC(=O)Nc4ccccc4F)ccc3O[C@H]2[C@@H](CO)O1`, the inhibition is -10% (inactive).

As to `O=C(Cc1ccccn1)N[C@H]1CC[C@@H](CC(=O)N2CCCCC2)O[C@@H]1CO`, the inhibition is -3.74% (inactive).

As to `C[C@@H]1CCCCO[C@H](CN(C)C(=O)CCCN(C)C)[C@H](C)CN([C@@H](C)CO)C(=O)c2cc(NS(=O)(=O)c3ccccc3)ccc2O1`, the inhibition was 13.8% (inactive).

For the compound `CO[C@H]1CN(C)C(=O)c2ccc(NC(=O)Nc3ccccc3)cc2OC[C@@H](C)N(C(=O)CC2CC2)C[C@@H]1C`, the inhibition was 7.81% (inactive).
